From PubChem
Compounds with a hit are over-represented: about 0.85% of the library has one in this group of screens.
GRP78 ERSR act: induces the endoplasmic reticulum stress response in human glioma cells. U87-MG GRP78 promoter luciferase reporter, 16 h. Potency, µM, most hits filed as activators. AID 602332. 420,000 tested, 0.02% active; note: series mostly up to about 76 µM; nearly all actives have a fitted effect of over 35% in size
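Stably transfected U87-MG human glioma cells carrying a GRP78-based luminescent sensor were seeded at 1000 cells/well, pin-dosed with compounds and incubated 16 h. Luciferase reagent was then added, and end-point luminescence was read after 10 min at room temperature.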
CCT chaperon mod: changes cytosolic chaperonin activity. purified chaperonin ATPase assay, HTRF ADP detection, 30 min. activity change, % (concentration not given with the values), hits read low. 360,000 tested, 0.3% active; in the data active = activity change below about -30%
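We incubate TRiC, 40 or 20 nM final, with library compounds at 76 uM and 10 uM ATP for 30 min at 37 °C. ADP formed is detected with Transcreener HTRF reagents after 30 min at room temperature.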
GLS inhibitor: blocks human kidney-isoform glutaminase activity; O94925; GLS enzymatic activity, qHTS titration; Potency, µM (top dose mostly 45.5 µM), hits mostly inhibitors; 410,000 tested, 0.21% active; AID 624170
Target sequence (O94925 whole entry, looked up, canonical isoform): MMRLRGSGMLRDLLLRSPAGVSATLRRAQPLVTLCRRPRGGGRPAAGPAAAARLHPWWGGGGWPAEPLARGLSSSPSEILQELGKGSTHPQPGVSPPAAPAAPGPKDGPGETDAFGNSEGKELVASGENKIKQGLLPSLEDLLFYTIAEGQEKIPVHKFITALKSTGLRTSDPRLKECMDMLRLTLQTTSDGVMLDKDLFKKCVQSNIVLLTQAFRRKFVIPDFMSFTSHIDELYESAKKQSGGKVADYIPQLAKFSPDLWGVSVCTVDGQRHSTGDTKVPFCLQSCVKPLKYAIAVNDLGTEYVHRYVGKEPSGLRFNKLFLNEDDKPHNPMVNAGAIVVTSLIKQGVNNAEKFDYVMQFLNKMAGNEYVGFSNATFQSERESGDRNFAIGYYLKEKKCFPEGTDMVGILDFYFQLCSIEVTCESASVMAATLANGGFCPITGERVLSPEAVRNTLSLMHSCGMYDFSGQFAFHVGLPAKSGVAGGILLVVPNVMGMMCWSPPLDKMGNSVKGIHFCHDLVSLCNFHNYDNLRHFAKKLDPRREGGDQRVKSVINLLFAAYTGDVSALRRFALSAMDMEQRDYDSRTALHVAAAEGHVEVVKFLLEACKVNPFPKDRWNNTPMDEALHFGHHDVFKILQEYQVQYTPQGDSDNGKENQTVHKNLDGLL
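Coupled fluorescence readout: glutamate oxidase/HRP/Amplex Red detect glutamate formed by hKGA from L-glutamine (1 mM solution added). Buffer 45 mM KH2PO4 pH 8.2, 0.02% Tween-20; reads at t0 and 30 min RT.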
pAkt inh: Akt phosphorylation inhibition; activity change, % for hits at 50 µM; Neuro2A IGF-stimulated pAkt S473 HTRF, 20 min; active compounds read low; AID 651550; 360,000 tested, 0.32% active; in the data active = activity change below about -80%; inconclusive = mostly about -51% to -80%
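Single-point screen (50 µM final compound) in Neuro2A cells stimulated 20 min with 6 nM IGF at 37 deg C. After lysis, Ser473-phosphorylated Akt read by HTRF (ex 330 nm, em 615/665 nm) as the 665/615 ratio.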
Mm-Cpn inhibitor: inhibitors of Methanococcus maripaludis chaperonin TRiC (MmCpn). purified Mm-Cpn ATPase, ADP Transcreener TR-FRET. Potency, µM (series often up to 76.9 µM), usual class: inhibitors. 330,000 tested, 0.031% active. AID 504842; note: nearly all actives have a fitted effect of over 80% in size
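ATPase read-out: TR-FRET ADP immunoassay (anti-ADP Eu cryptate vs ADP-d2), ex 320 nm, em 590/665 nm; signal drops as ADP forms. Enzyme 25 nM, ATP 10 uM, 30 min at 37°C after 10 min compound preincubation.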
mIDH1 inhibitor: blocks human mutant IDH1 R132H enzyme; O75874; IDH1-R132H enzyme, NADPH consumption, diaphorase/resazurin fluorescence; Potency, µM (top dose mostly 76.6 µM), most hits filed as inhibitors; 390,000 tested, 0.093% active; AID 602179; note: nearly all actives have a fitted effect of over 65% in size
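IDH1-R132H (0.5 ug/mL) preincubated 30 min with compound, then NADPH (0.016 mM) and alpha-KG (2 mM) added; 80 min at RT, pH 7.5. Remaining NADPH coupled via diaphorase/resazurin to fluorescence (540/590 nm); concentration-response curves normalized to no-enzyme control.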
IDH1 autofl: counter-screen for mutant IDH1 inhibitors: fluorescence interference; AID 623980; 750 tested, under 10 active; inhibition of signal, % at 51.2 µM; shares compounds with mIDH1 inhibitor; Resorufin detection reagent fluorescence interference, cell-free
IDH1 WT: selectivity of mutant IDH1 inhibitors: human wild-type IDH1. shares compounds with mIDH1 inhibitor. WT IDH1 enzyme, NADPH diaphorase/resazurin fluorescence. Potency, µM (titrated, usually from 115 µM), usual class: inhibitors. 750 tested, 9% active. AID 623995; note: nearly all actives have a fitted effect of over 55% in size
IDH1 R132H conf: inhibits human mutant IDH1 enzyme in cherrypick confirmation; AID 624002; 750 tested, 83% active; IDH1 R132H enzyme, NADPH diaphorase/resazurin fluorescence; shares compounds with mIDH1 inhibitor; Potency, µM (top dose mostly 76.6 µM), usual class: inhibitors; note: nearly all actives have a fitted effect of over 50% in size
Hits are given with their value; - = inactive; ? = inconclusive; . = not tested or not shown; ! = not active in a repeat; [ ] = dose if it differs, or a comment. Unless noted, calls come from the whole dose curve; as a rule, active = well fitted curve in the direction sought with a large enough effect; inconclusive = small, poorly fitted or top-dose-only effect, or another doubt; inactive = no such curve, though single readings can be large; an effect the other way counts as inactive or inconclusive.

SMILES	GRP78 ERSR act	CCT chaperon mod	GLS inhibitor	pAkt inh	Mm-Cpn inhibitor	mIDH1 inhibitor	others
O=C1NC(=S)NC(=O)C12C(c1ccc(F)cc1)NC(=S)NC2c1ccc(F)cc1 (configuration not stated)	-	-	-	-117.9%	-	-
COc1ccc(N2C(=O)CC(N3CC=C(c4ccccc4)CC3)C2=O)cc1 (configuration not stated)	-	-61.2	-	-	-	-
NC1CCCC[C@H]1N (some centres not stated)	-	.	.	.	.	.
CCCCCc1nc2c(c(=O)c3ccccc3n2C)c(=O)n1C1CCCCCC1	-	-	-	-	-	10.4µM	IDH1 autofl=-;IDH1 WT=35.5µM;IDH1 R132H conf=5.01µM
O=C(O)c1ccccc1-c1ccc(C=C2C(=O)N(c3ccccc3)C(=S)N(c3ccccc3)C2=O)o1	-	-	8.91µM	-	-	-
O=C1CN=C(c2ccccc2)c2ccccc2N1	-	-53.1	-	-	-	-
Cc1cc(C=C2C(=O)NC(=S)NC2=O)c(C)n1-c1ccc2c(c1)OCO2	-	-	-	-	-	41.4µM	IDH1 autofl=-;IDH1 WT=?;IDH1 R132H conf=35.5µM
CCOc1ccc(N2C(=O)/C(=C/c3ccco3)C(=O)NC2=S)cc1	-	-	1.78µM	-	-	-
CC[C@@H](O)C(C[C@@H](C)N(C)C)(c1ccccc1)c1ccccc1	-	.	-	.	.	.
O=c1[nH]sc2cc(F)ccc12	-	-	7.94µM	-	-	-
ClC[C@H]1CO1 (tested in a mixture with another compound)	-	.	-	.	.	.
COc1ccc(OC)c(N2C(=O)NC(=O)/C(=C\c3ccc([N+](=O)[O-])s3)C2=O)c1	-	-	10µM	-	-	-
COc1ccc2c3c1OC1C(O)C=CC4[C@@H](C2)NCC[C@]314 (some centres not stated)	-	.	-	.	.	.
CCCCNC(C)(C)[P+](=O)O	-	.	-	.	.	.
CN1C(=O)NC(=O)/C(=C/c2ccc([N+](=O)[O-])o2)C1=O	-	-	-	-	-	-
COc1cc(C[C@H](C)N)c(OC)cc1C	-	.	-	.	.	.
CN(C)C1C(=O)C(C(N)=O)=C(O)[C@@]2(O)C(=O)C3=C(O)c4c(O)cccc4[C@@](C)(O)C3[C@H](O)C12 (some centres not stated)	-	.	.	.	.	.
O=C1NC(=O)N(c2ccccc2)C(=O)/C1=C\c1ccc([N+](=O)[O-])o1	.	.	.	.	-	.
OCCN1CCN(CCCN2c3ccccc3Sc3ccc(C(F)(F)F)cc32)CC1	-	-	-	-	-[15.4 µM]	-
N#CC(C#N)=NNc1ccc(OC(F)(F)F)cc1	-	.	.	.	.	.
CCON=C(CC)C1=C(O)CC(c2c(C)cc(C)cc2C)CC1=O (configuration not stated)	-	.	-	.	.	.
CC(N)C(=O)c1ccccc1 (configuration not stated)	-	.	-	.	.	.
CCCCCc1nc2ccccc2c(=O)n1-c1ccc(C)cc1	-	.	-	.	.	-
CCCCn1c(NS(=O)(=O)c2ccccc2)c(C(=O)OCC)c2nc3ccccc3nc21	-	-	-	-	44.7µM	-
Clc1ccc(OCC#CCN2CCCC2)cc1	-	-34.2	-	-	-	-
SMILES	GRP78 ERSR act	CCT chaperon mod	GLS inhibitor	pAkt inh	Mm-Cpn inhibitor	mIDH1 inhibitor	others
CN(C)C(=O)Oc1ccc(C(=O)c2ccccc2)cc1	-	-	-	-	-	-
O=C1NC(=S)NC(=O)C12C(c1ccccc1)NC(=S)NC2c1ccccc1 (configuration not stated)	-	-	-	-	-	-
CN(C)[C@@H]1C(=O)C(C(N)=O)=C(O)[C@@]2(O)C(=O)C3=C(O)c4c(O)cccc4[C@@](C)(O)C3[C@H](O)C12 (some centres not stated)	-	-	10µM!	-	-	-
COc1cc(-c2ccc(-[n+]3nc(-c4ccccc4)nn3-c3ccc([N+](=O)[O-])cc3)c(OC)c2)ccc1-[n+]1nc(-c2ccccc2)nn1-c1ccc([N+](=O)[O-])cc1	-	.	-	.	.	.
O=c1c2ccccc2nc(/C=C/c2cccnc2)n1Cc1ccccc1	-	-	?	-	-	41.4µM	IDH1 autofl=-;IDH1 WT=44.7µM;IDH1 R132H conf=25.1µM
Cc1ccc(CCN2CC(C(=O)N3CCC4(CC3)OCCO4)CC2=O)cc1 (configuration not stated)	-	-64.4	-	-	-	-
N#CCC(=O)NN	-	.	-	.	.	.
O=C(N/N=C/c1c(O)n(C2CCCCC2)c(=S)[nH]c1=O)c1ccccc1O	-	-	-	.	-	?	IDH1 autofl=-;IDH1 WT=-;IDH1 R132H conf=44.7µM
CCOC(=O)c1c(-n2c(C)cc(C=C3C(=O)NC(=O)NC3=O)c2C)sc2c1CCCC2	-	-	-	-	-	18.5µM	IDH1 autofl=-;IDH1 WT=28.2µM;IDH1 R132H conf=11.2µM
Cc1ccc(CN2CCN(CC(=O)N3CCC4(CC3)OCCO4)C2=O)cc1	-	-	-	-	-	-
CCC(=O)Oc1ccc(C(=O)Nc2cccc(C(=O)c3ccccc3)c2)cc1	-	-	-	-	-	26.1µM	IDH1 autofl=-;IDH1 WT=-;IDH1 R132H conf=10µM
FC(F)(F)c1ccc2c(c1)N(CCCN1CCN(CCCl)CC1)c1ccccc1S2	-	-	-	-	-	36.9µM	IDH1 autofl=-;IDH1 WT=-;IDH1 R132H conf=8.91µM
COCCCn1c(N)c(C(=O)Nc2sc3c(c2C(=O)OC)CCCC3)c2nc3ccccc3nc21	-	-	-	-	-	?	IDH1 autofl=-;IDH1 WT=-;IDH1 R132H conf=?
O=c1c2ccccc2nc(CSc2ncnc3nc[nH]c23)n1-c1ccccc1	-	-	-	-84.0%	-	-
CN1C(=O)NC(=O)/C(=C\c2ccc([N+](=O)[O-])o2)C1=O	-	-	7.08µM	-	-	-
Cc1cc(C=C2C(=O)NC(=O)NC2=O)c(C)n1-c1ccc2c(c1)OCO2	-	-	-	-	-	-
COc1ccc(C2SCC(=O)Nc3c2c(=O)[nH]n3C2CCCCC2)cc1 (configuration not stated)	-	-	-	-105.2%	-	-
Cc1cccc(N2C(=O)NC(=O)/C(=C\c3ccc4c(c3)CCCN4Cc3ccccc3)C2=O)c1	-	-	-	-	-	52.1µM
Cc1cc(/C=C2\C(=O)NC(=O)N(c3ccccc3F)C2=O)c(C)n1-c1cc(C(=O)O)cc(C(=O)O)c1	-	-	5.01µM	-	-	-
